This is a sample that favours compounds with a hit; in the whole collection about 3.3% have one here.
esBAF inh = blocks esBAF chromatin remodeling in mouse ES cells. Bmi1-luciferase knock-in reporter, 24 h; 100% = twice the neutral-well signal. reporter increase, % at 12.5 µM. 350,000 tested, 2% active. AID 602393; in the data active = activation above about 40%; inconclusive = no clear call, values can overlap the other calls;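 also: 0% = median of the plate's neutral control wells and 100% = double that signal; a rise in the Bmi1 reporter signal indicates esBAF inhibition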
Wnt bcat act = Wnt/beta-catenin pathway activation | activation, % at 9.35 µM | AID 743398 | Wnt/beta-catenin reporter cell assay, activator, plate reader | 300,000 tested, 1.2% active; in the data active = activation above about 30%, passing the limit was not always enough; inconclusive = no clear call, values can overlap the other calls;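 also: 0% = neutral control wells and 100% = positive control wells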
FXN GAA850 act = activators of GAA850 frataxin (FXN) promoter; 360,000 tested, 0.56% active; activation, % at 6 µM; AID 540364; HEK293 lucGAA850 FXN promoter luciferase reporter, 24 h; percent of 10 µM SAHA response;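 active = activation above the average of all compounds screened plus 3 SD, cutoff fixed separately per campaign, cut at about 7.5% in these data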;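 also: 0% = DMSO wells and 100% = 10 µM SAHA wells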
C2C12 statin = suppression of simvastatin myotoxicity | rescue of ATP level, % at 7.49 µM | C2C12 myotubes + simvastatin, ATP luminescence, 48 h; scaled: DMSO 0, geranylgeraniol control 100 | AID 602340 | 330,000 tested, 0.78% active;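 active = mean ATP rescue above about 67%, or every replicate alone reaching that limit, limit read from the data, passing the limit was not always enough; inconclusive = no clear call, values can overlap the other calls; inactive = mean under the limit and some replicate under it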;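 also: myotubes were challenged with 10 µM simvastatin during compound exposure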
MITF TRPM1 HTS = increases MITF-driven TRPM1 promoter luciferase signal; activation, % at 12.5 µM; 300,000 tested, 0.75% active; SK-MEL-5 TRPM1-promoter luciferase, 24 h; % of positive control, neutral wells = 0;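 active = mean activation of at least 80% with every replicate also reaching 80%; inconclusive = mean reaches 80% but some replicate falls short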;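 also: 0% = neutral control wells and 100% = parthenolide positive control wells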
esBAF Ring1 qPCR = de-represses Ring1 in mouse ESCs, confirming esBAF inhibition; shares compounds with esBAF inh; mouse ESC E14, Ring1 mRNA RT-qPCR fold change; fold change at 33 µM; 550 tested, under 10 active; AID 743176;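 active = Ring1 gene expression raised more than 2-fold over untreated cells in both replicates at either tested dose; inconclusive = only one replicate above 2-fold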;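 also: Ring1 transcript normalised to actin housekeeping signal by TaqMan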
esBAF Fgf4 qPCR = represses Fgf4 in mouse ESCs, confirming esBAF inhibition; shares compounds with esBAF inh; mouse ESC E14, Fgf4 mRNA qPCR fold change; hits give low values; Fgf4 expression fold change at 33 µM; 550 tested, 4% active;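 active = Fgf4 expression under 0.8 fold of control in both repeat measurements at one or both tested doses; inconclusive = under 0.8 fold in just a single repeat measurement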;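 also: Fgf4 transcript normalised to actin in duplex TaqMan qPCR; cells exposed to compound for 24 h before lysis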
Bmi1 derepress = esBAF inhibition confirmed by Bmi1 de-repression. shares compounds with esBAF inh. mouse ESE14 ES cells, Bmi1 mRNA qPCR fold; hits give high values. fold change at 33 µM. 550 tested, under 10 active. AID 743180;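 active = Bmi1 expression fold change above 6 at either tested concentration, seen in replicate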;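 also: higher fold means more Bmi1 de-repression and stronger esBAF inhibition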
A549 cytotox = kills or reduces viability of A549 cells | cell viability change % (negative = cytotoxic), % at 25 µM, hits read low | AID 743188 | shares compounds with esBAF inh | A549 cytotoxicity, plate reader | 550 tested, under 10 active; call rule not given here
HepG2 tox SP = cytotoxicity in HepG2 cells; AID 743189; plate reader; hits give low values; activity change, negative = inhibition, % at 25 µM; shares compounds with esBAF inh; 550 tested, 4% active; in the data active = activity change below about -50%
HEK293 tox SP = kills or reduces viability of HEK293 cells | shares compounds with esBAF inh | HEK293 cytotoxicity, plate reader | activity change, negative = inhibition, % at 25 µM, hits read low | 550 tested, 3% active | AID 743190; in the data active = activity change below about -38%, passing the limit was not always enough
Numbers without * were called inactive; ? = inconclusive; · = not tested or not shown.

SMILES	esBAF inh	Wnt bcat act	FXN GAA850 act	C2C12 statin	MITF TRPM1 HTS	esBAF Ring1 qPCR	esBAF Fgf4 qPCR	Bmi1 derepress	A549 cytotox	HepG2 tox SP	HEK293 tox SP
CCC(C)Cn1cnc2c(SCc3ccccn3)nc(N)nc21 (stereo not given)	·	2	4	-1	5	·	·	·	·	·	·
C[C@@H]1CN([C@@H](C)CO)S(=O)(=O)c2ccc(-c3cccc(F)c3)cc2O[C@H]1CN(C)C(=O)C1CC1	2	·	·	1	·	·	·	·	·	·	·
O=C(CCCOc1ccc(Cl)cc1)N1CCOCC1	29	10	0	12	·	·	·	·	·	·	·
Cc1ccc(C)c(N2CCN(C(=O)CCc3nc(-c4ccccc4C(F)(F)F)no3)CC2)c1	73*	34*	4	-8	72	1.3	0.96	1.6	-5	-21	-10
CN(Cc1nccs1)C(=O)c1ccc2nc(Cc3ccccc3F)oc2c1	67*	26	5	1	113*	1.2	0.94	1.4	-6	-18	-12
c1ccc2sc(NCC3CCCO3)nc2c1 (stereo not given)	·	-1	5	·	55	·	·	·	·	·	·
C[C@@H]1CN([C@@H](C)CO)C(=O)c2cc(NC(=O)C3CC3)ccc2O[C@@H]1CN(C)Cc1ccc(C(F)(F)F)cc1	-7	·	·	49	·	·	·	·	·	·	·
O=C(NC1CCCCC1)N1CCc2ccccc2C1	67*	10	4	-7	77	1.1	1	1.9	-7	-26	-11
Cc1cc(Cl)ccc1OCc1nnc(-c2ccccc2C)o1	99*	41*	1	-15	116*	0.89	0.93	1.4	-10	-24	4
COc1ccc(CNC(=O)C[C@H]2CC[C@H](NC(=O)c3cccc(F)c3)[C@H](CO)O2)cc1	0	·	·	-1	·	·	·	·	·	·	·
O=C(CCCc1ccccn1)c1ccc(-c2ccccc2)cc1	55*	-3	4	8	?	1.2	?	1.8	-5	-14	-6
Clc1ccc(-c2nnc(-c3cccc4ccccc34)o2)cc1	71*	39*	5	-4	26	1.3	1	1.6	-6	45	-6
C[C@H]1CN([C@@H](C)CO)C(=O)c2cc(NC(=O)Nc3ccccc3)ccc2O[C@H]1CN(C)Cc1ccc(Cl)c(Cl)c1	5	·	·	·	·	·	·	·	·	·	·
COc1ccc(-c2ccc3oc(-c4ccsc4)cc(=O)c3c2)cn1	68*	48*	1	-18	138*	1.4	0.94	1.5	-1	-22	-2
Cc1csc(N/N=C/c2ccccc2F)n1	62*	11	4	-4	49	1	0.94	1.6	-6	-57*	-2
N#Cc1ccc(C=NN2CCCCCC2)cc1	69*	48*	5	-3	53	1.3	?	1.6	-8	-7	-14
Cc1c(O)ccc(/C=N/Nc2nc(-c3cccnc3)nc3ccccc23)c1O	·	21	-2	·	65	·	·	·	·	·	·
C[C@@H]1CN([C@H](C)CO)C(=O)Cc2cc(NC(=O)CCN3CCOCC3)ccc2O[C@@H]1CN(C)S(=O)(=O)c1ccccc1	3	·	·	2	·	·	·	·	·	·	·
O=C(C[C@@H]1C=C[C@@H](NS(=O)(=O)c2ccccc2F)[C@@H](CO)O1)NCCCN1CCOCC1	-5	·	·	-14	·	·	·	·	·	·	·
COc1cccc(S(=O)(=O)Nc2ccc3c(c2)[C@@H]2C[C@@H](CC(=O)NCc4ccccc4F)O[C@H](CO)[C@@H]2O3)c1	14	·	·	2	·	·	·	·	·	·	·
Cc1ccc(Cn2c(Sc3ncccn3)nc3c2c(=O)[nH]c(=O)n3C)cc1	0	-2	-2	11	·	·	·	·	·	·	·
Clc1ccc(C=NN2CCCCCC2)cc1	82*	?	4	-2	69	1.3	1.1	1.7	-9	-14	-5
COC(=O)c1cc(Nc2cc(C)c3c(O)cccc3n2)cc(C(=O)OC)c1	0	1	-2	6	18	·	·	·	·	·	·
O=C(NCc1ccccn1)[C@@H]1[C@@H](CO)[C@@H]2Cn3c(ccc(C4=CCCC4)c3=O)[C@H]1N2Cc1cccnc1	-2	·	·	15	·	·	·	·	·	·	·
COc1ccc(C(=O)N2CCn3c2nc2ccccc23)cc1	?	23	7	-13	78	·	·	·	·	·	·
SMILES	esBAF inh	Wnt bcat act	FXN GAA850 act	C2C12 statin	MITF TRPM1 HTS	esBAF Ring1 qPCR	esBAF Fgf4 qPCR	Bmi1 derepress	A549 cytotox	HepG2 tox SP	HEK293 tox SP
Cc1nc(-c2ccc(Cl)cc2)sc1C1(C)CC(c2ccccc2Br)=NO1 (stereo not given)	·	5	-1	·	14	·	·	·	·	·	·
COc1ccc(CN2CCn3nc(C(=O)NC(C)C)cc3C2=O)cc1	·	0	2	·	4	·	·	·	·	·	·
CC(C)Oc1cc(F)ccc1-c1cc(C(=O)NC2CCCCC2)[nH]n1	-4	-4	1	-4	·	·	·	·	·	·	·
O=C(CNC(=O)c1cccs1)Nc1ncccc1O	-4	0	0	6	3	·	·	·	·	·	·
COc1cc(-c2ccccc2)nc(N)n1	·	14	3	·	47	·	·	·	·	·	·
C[C@@H]1CN([C@@H](C)CO)C(=O)c2cc(NC(=O)Nc3cccc4ccccc34)ccc2O[C@@H](C)CCCCO[C@H]1CN(C)S(=O)(=O)c1cccs1	-5	·	·	-27	·	·	·	·	·	·	·
Cc1ccc(OCc2cc(C(=O)N(C)CCc3ccccn3)no2)cc1C	87*	22	3	7	73	1	1	1.2	-6	-23	-12
CC(=O)Oc1ccc2cc(-c3ccccc3)c(=O)oc2c1	60*	15	2	1	60	1.3	0.89	1.6	-14	-7	3
Cc1cc(NC(=O)COC(=O)C2CCN(S(=O)(=O)c3ccc(Cl)cc3)CC2)no1	-3	7	0	·	·	·	·	·	·	·	·
O=C(O)C1=C[C@H](c2ccc3c(c2)OCO3)C[C@H](OCCCCO)O1	-7	-2	0	7	-4	·	·	·	·	·	·
CN(Cc1ccccn1)C(=O)c1cc(COc2ccc(F)c(F)c2)on1	73*	2	5	6	·	1.1	0.97	1.1	-13	-13	-16
Cc1cc(-c2nnc(-c3cccc(C(F)(F)F)c3)o2)no1	59*	19	1	15	61	1.2	0.85	1.6	3	-46	-9
